# Test results reported in PubChem BioAssay (NCATS).
# Active and inactive are the calls of the source. The call rests on the fitted dose curve; in most records, active means well fitted curve in the direction sought with a large enough effect; inactive means no such curve, though single readings can be large or run the other way.
# Target: Alpha-galactosidase (Coffea arabica) (UniProt Q42656)
# Test: Counterscreen for Glucocerebrosidase Inhibitors: qHTS Assay for Coffee Bean alpha-Galactosidase at pH 5.9 (AID 998)
# Details: coffee bean alpha-galactosidase enzyme assay; series mostly up to 76.9 µM
# Description: NIH Chemical Genomics Center [NCGC]
# NIH Molecular Libraries Screening Centers Network [MLSCN]
# PI Name: Zheng, Wei [NIH]
# Alpha-galactosidase is a homodimeric glycoprotein that hydrolyzes the terminal alpha-galactosyl moieties from glycolipids and glycoproteins. Deficiency of this enzyme results in Fabry Disease with progressive accumulation of globotriaosylceramide and other glycosphingolipids in vascular endothelial cells that causes renal failure, myocardial infarction and stroke, and premature death in patients. It has reported that the improper folding and trafficking of alpha-galactosidase resulted from the genetic mutations may account for a significant numbers of Fabry patients. […] We optimized this coffee bean alpha-galactosidase assay in 1536-well plate format as a counter-screen assay for identifying the selective small molecule inhibitors of other lysosomal enzymes.
# NCGC Assay Protocol Summary:
# This is a fluorogenic enzyme assay with 4-Methylumbelliferyl alpha-D-galactopyranoside as the substrate and green coffee bean […] (from Sigma-Aldrich) as the enzyme preparation. Upon the hydrolysis of this fluorogenic substrate, the resulting product, […]. 4-Methyllumbelliferone, can be excited at 365 nm and emits at 440 nm which can be detected by a standard fluorescence plate reader. Data were normalized to the controls for basal activity (without enzyme) and 100% activity (with enzyme). In the AC50 values were determined from concentration-response data modeled with the standard Hill equation.
# Assay buffer: 50 mM citric acid, 0.005% Tween-20, pH 5.9. (pH 5.9 is an optimal condition for this enzyme assay.)
# 1536-well assay protocol for the coffee bean alpha-galactosidase:
# (1) Add 2 ul/well of enzyme (2 nM final)
# (2) Add 23 nL compounds in DMSO solution. The final titration was 0.7 nM to 77 uM.
# (3) Add 1 ul of substrate (80 uM final)
# (4) Incubate at room temperature for 20 min.
# (5) Add 2 ul stop solution (1M NaOH and 1M Glycine mixture, pH 10)
# (6) Detect the assay plate in a ViewLux plate reader (PerkinElmer) with Ex=365 nm and Em=440nm.
# Keywords: Alpha-galactosidase, Fabry Disease, pharmacological chaperone, chaperone therapy, high throughput screening, alpha-galactosidase inhibitor, MLSMR, MLSCN, NIH Roadmap, qHTS and NCGC
# Sequence of Alpha-galactosidase (Coffea arabica) (Q42656 whole entry, looked up): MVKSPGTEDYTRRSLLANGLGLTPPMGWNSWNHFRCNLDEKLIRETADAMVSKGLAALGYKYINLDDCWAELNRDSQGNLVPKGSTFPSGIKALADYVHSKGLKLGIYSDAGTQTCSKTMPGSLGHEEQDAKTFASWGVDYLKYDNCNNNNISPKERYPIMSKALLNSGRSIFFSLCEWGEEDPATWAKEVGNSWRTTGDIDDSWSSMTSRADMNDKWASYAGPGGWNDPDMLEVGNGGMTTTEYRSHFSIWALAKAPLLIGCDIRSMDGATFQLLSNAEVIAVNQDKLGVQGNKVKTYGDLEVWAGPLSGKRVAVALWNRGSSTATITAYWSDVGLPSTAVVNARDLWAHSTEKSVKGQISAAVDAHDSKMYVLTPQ
row,SMILES,outcome
1,NC(=O)CNCCC(c1ccccc1)c1ccccc1,inactive
2,N[C@@H](Cn1cc(I)c(=O)[nH]c1=O)C(=O)O,inactive
3,COc1ccc2c(c1OC)C(=O)OC2[C@H]1c2c(cc3c(c2OC)OCO3)CCN1C (stereo not given in full),inactive
4,C=CCN1CCC2(C)c3cc(O)ccc3C[C@H]1[C@H]2C,inactive
5,O=c1[nH]c2cc(C(F)(F)F)ccc2n1-c1cc(C(F)(F)F)ccc1O,inactive
6,CC1(C)CCC=[N+]1[O-],inactive
7,NC(=O)c1ncn([C@@H]2O[C@H](CO)[C@@H](O)[C@H]2O)n1,inactive
8,CC[C@]1(C2=NCCN2)Cc2ccccc2O1,inactive
9,Brc1ccc([C@H]2CN3CCSC3=N2)cc1,inactive
10,COC(=O)[C@H](NC(=O)c1cc(-c2ccccc2)nc2ccccc12)c1ccccc1,inactive
11,O=C(Cc1ccc(Cl)c(Cl)c1)N1CCCC[C@H]1CN1CCCC1,inactive
12,C=C(C)[C@H]1CN[C@H](C(=O)O)[C@@H]1CC(=O)O,inactive
13,C[C@H](O)C(=O)C1=Nc2c(nc(N)[nH]c2=O)NC1,inactive
14,Cn1c(=O)[nH]c2ncn(C)c2c1=O,inactive
15,COc1ccc2c(c1)c(CC(=O)O)c(C)n2C(=O)c1ccccc1,inactive
16,CC1(C)CCC2=C(O1)c1ccccc1C(=O)C2=O,inactive
17,CCCc1c(OCCCOc2ccc(OCC(=O)O)cc2)ccc(C(C)=O)c1O,inactive
18,O=c1c(O)c(-c2cc(O)c(O)c(O)c2)oc2cc(O)cc(O)c12,inactive
19,N=C(N)SCCc1ccc(CCSC(=N)N)cc1,inactive
20,N[C@H](C(=O)O)c1cc(O)cc(O)c1,inactive

row,SMILES,outcome
1,COc1cccc(-c2cc(=O)c3ccccc3o2)c1N,inactive
2,O=C1Cc2c([nH]c3ccc(Br)cc23)-c2ccccc2N1,inactive
3,Cn1ccnc1,inactive
4,NO,inactive
5,CN(C)c1nc2c(Br)c(Br)c(Br)c(Br)c2[nH]1,inactive
6,N[C@@H](Cc1cnc[nH]1)C(=O)O,inactive
7,C[C@H](N)Cc1c[nH]c2ccc(OCc3cccs3)cc12,inactive
8,N[C@@H](Cc1ccc(O)c(I)c1)C(=O)O,inactive
9,NC/C=C\C(=O)O,inactive
10,Cc1cc2c(cc1Cl)N(C(=O)Nc1ccnc3ccccc13)CC2,inactive
11,COc1cccc(C(=O)NCCN2CCN(c3ccc(Cl)cc3)CC2)c1,inactive
12,N.N.O=C(O)C1(C(=O)O)CCC1.[Pt],inactive
13,Nc1c(S(=O)(=O)O)cc(Nc2ccc(Nc3nc(Cl)nc(Nc4ccc(S(=O)(=O)O)cc4)n3)c(S(=O)(=O)O)c2)c2c1C(=O)c1ccccc1C2=O,inactive
14,CC(C)Cn1c(=O)n(C)c(=O)c2[nH]cnc21,inactive
15,NCCCCC(=O)O,inactive
16,O=C1NCN(c2ccccc2)C12CCN(C[C@H]1COc3ccccc3O1)CC2,inactive
17,O=C(O)/C(=C/c1c(C(=O)O)[nH]c2cc(Cl)cc(Cl)c12)c1ccccc1,inactive
18,N=c1c[n+](N2CCOCC2)[n-]o1,inactive
19,NCCCC(=O)O,inactive
20,Cc1nc2c(OCc3ccccc3)cccn2c1CC#N,inactive
